Assay results: PubChem BioAssay (EPA / NIEHS)
Activity calls are given as the source filed them. Rule for the calls: active = hit-call score of the fitted dose curve at least 0.9, where 1 is the maximum; inactive = score below 0.9.

read-out: Nuclear factor erythroid 2-related factor 2 (Homo sapiens) (UniProt Q16236); experiment: LTEA_HepaRG_NFE2L2: Life Technologies and Expression Analysis (LTEA) Assay for Nuclear factor erythroid 2-related factor 2 (NFE2L2) Transcription Factor using HepaRG (AID 2283527); conditions: mRNA level, 48 h; actives raise or lower the signal;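 for outcome: TaqMan qRT-PCR transcript level normalised to ACTB GAPDH and POLR2A housekeeping genes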
Method: LTEA_HepaRG is a cell based, multiplexed-readout assay that uses HepaRG, a human liver cell line, with measurements taken at 48 hours after chemical dosing on a 96-well plate.LTEA_HepaRG_NFE2L2 is one of 102 assay component(s) measured in the LTEA HepaRG cell culture assay. It is a marker of Inflammation/injury.Data from the assay component LTEA_HepaRG_NFE2L2 was analyzed into 1 endpoint. This assay endpoint, LTEA_HepaRG_NFE2L2, was analyzed with bidirectional fitting relative to DMSO as the negative control and baseline of activity. Using a type of inducible reporter, measures of mRNA induction for gain or loss-of-signal activity can be used to understand regulation of transcription factor activity. To generalize the intended target to other relatable targets, this assay endpoint is annotated to the dna binding intended target family, where the subfamily is basic leucine zipper.
A total of 1060 chemcials from the ToxCast library were tested in eight-point concentration-response experiments. Cell culture and cytotoxicity assays were conducted at Thermo Fisher Scientific's Custom Services facility (Madison, WI). A single lot of human HepaRG cells (Thermo Fisher Scientific, Frederick, MD) was used for the cell culture experiments. 96-well format collagen type I coated plates of human HepaRG cells were prepared using established methods. Briefly, cryopreserved HepaRG cells were thawed, plated at a density of approximately 100,000 cells/well in HepaRG Thaw, Plate, and General Purpose media (HPRG770, Thermo Fisher Scientific), and incubated for 48 hours. 0.5% DMSO was selected as vehicle control to balance the requisite need of DMSO in HepaRG cultures to maintain differentiation (for example, baseline metabolism, proportions of hepatocytes vs. cholangiocytes), while enabling further hepatic receptor pathway activation (for example, PXR and CAR) in response to chemical exposure. 48 hours after plating, the culture medium was replaced with HepaRG Serum-Free Incudtion Media. Cells were exposed to each test chemical in duplicate and maintained in CO2 incubators for another 48 hours. Chemical plates were thawed to room temperature and 200x concentrations of treatment groups were prepared. 8-point conentration-reponse curves were made with the highest exposure at 100 uM, followed by half-log dilutions, all in 0.5% DMSO. Each test plate contained variouse controls, induction positive controls (1mM phenobarbital), cytotoxicity positive controls ([…] aflatoxin B1), vehicle controls (0.5% DMSO), and total lysis controls (0.5% DMSO). Cell morphology images were taken using an Essen IncuCyte FLR automated microscope, with six 96-well plates imaged in about 24 minutes. Images were captured and exported and JPEG files. Spent culture media was transfered to black-well plates for the LDH assay, and remaining media was sorted at -80 C for later use. Cells were treated with RLT buffer and frozen until shipped for gene expression analysis. Total RNA was isolated from the cell suspension in 75 uL of Buffer RLT (Qiagen, Germantown, MD 20874) by Quintiles/Expression Analysis (Durham, NC) using a custom isolation procedure. Total RNA from each plate well was transferred to a preamplification plate. Fluidigm's 96.96 Dynamic ArrayTM (Fluidigm, Amsterdam, the Netherlands) technology was used for gene expression analyses by quantitative reverse transcription polymerase chain reaction (qRT-PCR, performed by Quintiles/Expression Analysis, Durham, NC)89. Standard TaqManTM Assays (Applied Biosystems/ThermoFisher Scientific, Foster City, CA) were used to assess the expression of 93 genes selected based on their selectivity and sensitivity to important hepatic receptors known to be modulated by environmental chemicals; importance in human hepatocyte functionality; and hepatotoxicity. […]

Chain of Nuclear factor erythroid 2-related factor 2 (Homo sapiens) (Q16236 whole entry, looked up): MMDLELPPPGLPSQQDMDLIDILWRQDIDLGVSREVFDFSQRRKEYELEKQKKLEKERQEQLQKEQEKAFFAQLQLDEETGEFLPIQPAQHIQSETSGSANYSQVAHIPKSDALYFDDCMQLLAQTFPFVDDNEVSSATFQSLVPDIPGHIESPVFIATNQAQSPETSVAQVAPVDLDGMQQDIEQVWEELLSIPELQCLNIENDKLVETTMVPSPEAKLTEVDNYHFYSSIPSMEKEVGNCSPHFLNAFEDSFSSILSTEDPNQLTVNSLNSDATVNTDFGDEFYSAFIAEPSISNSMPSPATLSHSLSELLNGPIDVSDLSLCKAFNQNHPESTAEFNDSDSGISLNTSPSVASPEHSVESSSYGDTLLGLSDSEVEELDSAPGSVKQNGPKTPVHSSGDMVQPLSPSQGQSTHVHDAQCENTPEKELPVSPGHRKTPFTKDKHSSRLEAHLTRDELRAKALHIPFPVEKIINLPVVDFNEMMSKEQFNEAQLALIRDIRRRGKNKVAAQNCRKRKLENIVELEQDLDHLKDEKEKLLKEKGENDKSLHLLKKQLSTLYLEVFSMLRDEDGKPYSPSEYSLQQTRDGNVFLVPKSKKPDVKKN

SMILES | outcome | AC50
COP(=O)(OC)OC(Br)C(Cl)(Cl)Br (stereo not given) | inactive | –
CC(=NC#N)N(C)Cc1ccc(Cl)nc1 | inactive | –
N#CSCSC#N | inactive | –
Cc1nn(-c2cc(NS(C)(=O)=O)c(Cl)cc2Cl)c(=O)n1C(F)F | inactive | –
COc1cc(OC)nc(Sc2cccc(Cl)c2C(=O)O)n1 | inactive | –
CCOC(=O)COc1cc(-c2nn(C)c(OC(F)F)c2Cl)c(F)cc1Cl | inactive | –
COP(=O)(OC)SCn1c(=O)oc2cc(Cl)cnc21 | inactive | –
CCCSP(=O)(OCC)Oc1ccc(Br)cc1Cl (stereo not given) | inactive | –
C[N+]1(C)CCCCC1 | inactive | –
O=c1ccc(=O)[nH][nH]1 | inactive | –
Cc1ccn2nc(S(=O)(=O)Nc3c(F)cccc3F)nc2n1 | inactive | –
CCC(=NOC/C=C/Cl)C1=C(O)CC(C2CCOCC2)CC1=O (stereo not given) | inactive | –
C#CC(C)(C)NC(=O)c1cc(Cl)cc(Cl)c1 | inactive | –
CCCSP(=O)(OCC)SCCC | inactive | –
CCc1cccc(C)c1N(C(=O)CCl)C(C)COC (stereo not given) | inactive | –
CC(Oc1cccc(Cl)c1)C(=O)O (stereo not given) | inactive | –
Nc1nc(N)nc(NC2CC2)n1 | inactive | –
CCCCOC(=O)c1ccccc1C(=O)O | inactive | –
CC1(C(=O)Nc2ccc(O)c(Cl)c2Cl)CCCCC1 | inactive | –
CCOP(=O)(SC(C)CC)N1CCSC1=O (stereo not given) | inactive | –

SMILES | outcome | AC50
CCC(=O)Nc1ccc(Cl)c(Cl)c1 | – | 32.2 µM (active)
CCOP(=S)(OCC)Oc1cc(C)nc(C(C)C)n1 | inactive | –
CON=C(C(=O)OC)c1ccccc1CON=C(C)c1cccc(C(F)(F)F)c1 | inactive | –
C=C(C)[C@H]1Cc2c(ccc3c2O[C@@H]2COc4cc(OC)c(OC)cc4[C@@H]2C3=O)O1 | – | 7.62 µM (active)
O=[N+]([O-])c1cc(C(F)(F)F)c(Cl)c([N+](=O)[O-])c1Nc1ncc(C(F)(F)F)cc1Cl | inactive | –
C#CCC1=C(C)C(OC(=O)C2C(C=C(C)C)C2(C)C)CC1=O (stereo not given) | inactive | –
CSc1nnc(C(C)(C)C)c(=O)n1N | inactive | –
O=C(O)c1cc(Oc2ccc(C(F)(F)F)cc2Cl)ccc1[N+](=O)[O-] | inactive | –
C[Si](Cn1cncn1)(c1ccc(F)cc1)c1ccc(F)cc1 | – | 39.3 µM (active)
CCOP(=S)(Oc1cnc(C(C)(C)C)nc1)OC(C)C (stereo not given) | inactive | –
CCOP(=O)(OCC)Oc1cc(C)nc(C(C)C)n1 | inactive | –
CN(C)[C@@H]1C(=O)C(C(N)=O)=C(O)[C@@]2(O)C(=O)C3=C(O)c4c(O)cccc4[C@@](C)(O)[C@H]3[C@H](O)[C@@H]12 | inactive | –
CCOP(=S)(OCC)OC(Cl)C(Cl)(Cl)Cl (stereo not given) | inactive | –
CCOC(=O)CC(SP(=O)(OC)OC)C(=O)OCC (stereo not given) | inactive | –
CCOP(=S)(OCC)Oc1ccc([N+](=O)[O-])cc1 | inactive | –
CC(C1CC1)C(O)(Cn1cncn1)c1ccc(Cl)cc1 (stereo not given) | inactive | –
CSc1nc(NC(C)C)nc(NC(C)C)n1 | inactive | –
CNc1cnn(-c2cccc(C(F)(F)F)c2)c(=O)c1Cl | – | 9.92 µM (active)
CCCOc1nn(C(=O)NS(=O)(=O)c2ccccc2C(=O)OC)c(=O)n1C | inactive | –
CN(C)NC(=O)CCC(=O)O | inactive | –
